Assay outcomes deposited in PubChem BioAssay by several laboratories.
Shown are actives, neighbours in structure and some others; about 4.7% of the full set was active somewhere.
HSP90 refold inh: HSP90 inhibitors, primary screen, cell lysate, luminescence. Heat shock protein HSP 90 (rabbit reticulocyte lysate; luciferase refolding). Rabbit reticulocyte lysate, luciferase refolding luminescence, 3 h. inhibition, % at 5.6 µM. 0.91% of 290,000 active. AID 1789, 2009;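 active = inhibition above the screen-wide mean plus 3 SD, computed separately per campaign, cut at about 16% in these data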;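 note: 0% = DMSO wells and 100% = 60 µM geldanamycin wells; inhibitors lower the luminescence because luciferase stays unfolded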
TROY NFkB inh: inhibitors of TROY-driven NF-kB signaling, primary screen, Q293 LMP1-TROYcd cells, NF-kB luciferase, uHTS; Q293 LMP1-TROYcd NF-kB luciferase reporter, 4 h; AID 1347056, 2019; inhibition, % at 10 µM; 0.98% of 360,000 active;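 active = compounds whose plate-normalised and pattern-corrected inhibition of the luciferase reporter signal at the single screening dose is 50% or more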
LMP1 NFkB inh: EBV LMP1-driven NF-kappaB luciferase reporter inhibitors, primary screen, cell-based, luminescence, single point; LMP1-induced NF-kappaB luciferase reporter cells; 0.69% of 350,000 active; inhibition, % at 12.5 µM; in the data active = inhibition above about 41%;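 note: 0% = neutral control wells and 100% = reference inhibitor control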
HSF1 activator: HSF-1 activators, primary screen, NIH3T3-HGL cells, MG132 stress, luminescence, single point | NIH3T3-HGL HSF-1 luciferase reporter, 8 h; 100% = twice DMSO control signal | 1.7% of 300,000 active | activation, % at 9 µM | AID 504408, 2011;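 active = mean replicate activation of at least 50% with a set share of replicates each reaching 50%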;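 note: 0% = median of the neutral control wells and 100% = twice that signal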
HSF1 inh: HSF1 inhibitors in luciferase reporter cells, primary screen, cell-based, NIH3T3, luminescence; NIH3T3-HGL HSE-luciferase, MG132-induced, luminescence 8 h; hits give low values; activity change, negative = inhibition, % at 7.5 µM (by protocol); 0.77% of 300,000 active;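 active = more than half of replicate wells show activity change below -50%, luminescence cut by over half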;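 note: luciferase reports HSF-1 transcriptional activity via heat shock element; 0% = median of DMSO wells and -100% = zero luminescence signal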
TWEAK-Fn14 inh: inhibitors of TWEAK-Fn14 signaling, primary screen, luciferase reporter cells, uHTS. inhibition, % at 10 µM. TWEAK-stimulated Fn14 reporter cells, luciferase luminescence, 8 h. AID 1159606, 2016. 2% of 360,000 active; in the data active = inhibition above about 50%
* = called active by the depositor; nt = no result given.

SMILES	HSP90 refold inh	TROY NFkB inh	LMP1 NFkB inh	HSF1 activator	HSF1 inh	TWEAK-Fn14 inh
Cc1ccc(C(=O)N/C(=C\c2ccc(Br)cc2)c2nc(=S)[nH][nH]2)cc1	4	12	-11	-75	-69*	0
CC(=O)c1c(C)[nH]c(C(=O)CSc2ncnc3sc(-c4ccccc4)cc23)c1C	-1	24	24	-3	-4	64*
CC(C)C[C@H]1CN(CCCC[C@H]2CNC(=O)C(=O)N2CCc2ccc(O)cc2)C(=O)C(=O)N1Cc1ccccc1	nt	-15	nt	nt	nt	8
CCCCN(C=O)c1c(CC)nc2ccc(C(=O)N3CCN(S(=O)(=O)CC)CC3)cn12	nt	8	nt	nt	nt	11
Cc1nc2ccccc2nc(=O)c1NNc1ccccc1	-4	-32	-26	65*	19	-42
CCOc1cc(OCC)cc(C(=O)N2CCC[C@@H]2C(=O)N2CCC[C@@H]2C(=O)NCc2ccccc2Cl)c1	nt	6	nt	nt	nt	-8
O=C(NC1CCCC1)C(c1ccccc1)N(Cc1cccnc1)C(=O)Cc1cccs1 (stereo not given)	0	8	-5	55*	17	14
O=C(/C=C/c1c[nH]c2ccccc12)c1ccccc1	-4	-102	-34	47	35	30
CCCCN(C(=O)CC1CCCCC1)c1c(N)n(CCCC)c(=O)[nH]c1=O	nt	1	5	nt	nt	7
O=C(O)CSc1ncnc2c1oc1ccccc12	-4	nt	-10	-2	3	30
CCOC(=O)[C@]12CCC=C1N(Cc1cccc3ccccc13)C(=O)[C@H](CC(=O)NCCc1ccccc1OC)C2	nt	-20	nt	nt	nt	23
CCCCNC(=O)c1ccc2c(SCC(=O)O)c3c(nc2c1)CCCC3	3	-6	-2	12	-7	-2
Cc1ccc(NC(=O)/C(C#N)=C/c2cccs2)c(C)c1	-2	-73	-25	53*	28	-22
CC1CC2(CC(CN(C3CCCCC3)C3CCCCC3)OC2=O)C(=O)O1 (stereo not given)	nt	9	nt	nt	nt	5
CC1CCC/C(=C\Nc2ccc(O)cc2)C1=O (stereo not given)	4	-1	-16	8	3	14
Cc1ccc(NC(=O)c2ccc(-c3cc(Cl)ccc3Cl)o2)c(C)c1	nt	-38	nt	nt	nt	-9
COc1ccc(OC)c(S(=O)(=O)NCCc2csc(-c3cccnc3)n2)c1	0	-9	-3	nt	nt	25
CCOc1ccc(N=Nc2c(N)[nH][nH]c2=O)cc1	4	-11	-5	-83	-78*	-3
Fc1cccc(-c2nnn3c2nc(Cl)c2ccccc23)c1	6	-29	-24	454*	356	20
CC1CN(c2ncnc3c2cnn3-c2ccc(Cl)cc2)CC(C)O1 (stereo not given)	16*	55*	-46	-31	-28	50
Cc1ccc(-c2cc(C(F)F)n3ncc(C(=O)N4CCN(c5ccccn5)CC4)c3n2)cc1	-1	5	1	22	11	5
O=C(Nc1ccc(F)cc1)Nc1nnc(COc2ccccc2F)s1	-3	57*	1	4	1	21
Cc1cc(C)c(NS(=O)(=O)c2ccc(NC(=O)c3cccs3)cc2)c(C)c1	-6	51*	3	-5	-1	41
N=c1c(C(=O)NCc2ccc(F)cc2)cc2c(=O)n3ccccc3nc2n1Cc1ccco1	2	59*	-34	14	1	95*
O=C(/C(N=Nc1cccc(C(F)(F)F)c1)=C(/O)c1cccs1)C(F)(F)F	-6	9	-14	26	8	57*
CC1=C2C3OC(=O)C(C)C3CCC2(C)C=C(Br)C1=O (stereo not given)	nt	3	-8	nt	nt	1
COc1cccc(/C=C2\SC(=S)N(CCC(=O)Nc3ccc(O)cc3)C2=O)c1	9	5	-1	-14	-9	25
CC(=O)N[C@H]1C(O)O[C@H](CO)[C@@H](O)[C@@H]1O (stereo not given in full)	nt	6	-3	1	-1	-7
Cc1cc(C(F)(F)F)c(C#N)c(SCC(=O)Nc2nc3cc(Br)ccc3s2)n1	-3	72*	-5	-36	-29	79*
